Source: the supplement of paper PMC10849652
The full data set covers some 7,900 targets. This sample favours those with a hit. About 0.6% of all pairs of compound and target were hits.

Compound: c1cn2cc(-c3ccc4cn[nH]c4c3)nc(Nc3ccc(N4CCOCC4)cc3)c2n1 [entospletinib]
Assay: log2 fold change, soluble protein after heating vs DMSO (PISA); higher = thermal stabilisation; K562 cells, 10 uM, 30 min; active = over 0.2 and 3.5 SD of the protein, either way, in both replicates (recomputed)
In short: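 Thermal stability values are relative to control samples and come from duplicates. They are expressed as log2 fold changes. For measurement, K562 cells (2×10^6 cells/mL) received 10 μM compound for 30 min, and aliquots were heated for 3 min over 48°C-58°C, pooled, and extracted at 4°C in PBS with 0.5% NP-40. Soluble protein, the supernatant after 21,000xg for 90 min, was quantified by TMTpro 16plex LC-MS/MS with equalised channel sums.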

Chain of UniProt O43913 (O43913 whole entry, looked up): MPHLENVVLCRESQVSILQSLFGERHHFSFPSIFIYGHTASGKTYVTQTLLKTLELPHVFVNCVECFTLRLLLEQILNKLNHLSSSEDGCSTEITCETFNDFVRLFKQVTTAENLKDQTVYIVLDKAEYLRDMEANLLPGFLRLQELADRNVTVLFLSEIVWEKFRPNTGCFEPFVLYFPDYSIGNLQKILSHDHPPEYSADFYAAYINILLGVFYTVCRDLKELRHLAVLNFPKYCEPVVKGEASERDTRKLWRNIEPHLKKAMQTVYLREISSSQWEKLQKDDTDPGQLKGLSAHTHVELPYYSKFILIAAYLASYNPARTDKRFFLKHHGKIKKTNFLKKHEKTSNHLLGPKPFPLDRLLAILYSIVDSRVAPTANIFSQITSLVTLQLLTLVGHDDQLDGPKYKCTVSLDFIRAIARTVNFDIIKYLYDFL
Chain of UniProt P46087 (P46087 whole entry, looked up): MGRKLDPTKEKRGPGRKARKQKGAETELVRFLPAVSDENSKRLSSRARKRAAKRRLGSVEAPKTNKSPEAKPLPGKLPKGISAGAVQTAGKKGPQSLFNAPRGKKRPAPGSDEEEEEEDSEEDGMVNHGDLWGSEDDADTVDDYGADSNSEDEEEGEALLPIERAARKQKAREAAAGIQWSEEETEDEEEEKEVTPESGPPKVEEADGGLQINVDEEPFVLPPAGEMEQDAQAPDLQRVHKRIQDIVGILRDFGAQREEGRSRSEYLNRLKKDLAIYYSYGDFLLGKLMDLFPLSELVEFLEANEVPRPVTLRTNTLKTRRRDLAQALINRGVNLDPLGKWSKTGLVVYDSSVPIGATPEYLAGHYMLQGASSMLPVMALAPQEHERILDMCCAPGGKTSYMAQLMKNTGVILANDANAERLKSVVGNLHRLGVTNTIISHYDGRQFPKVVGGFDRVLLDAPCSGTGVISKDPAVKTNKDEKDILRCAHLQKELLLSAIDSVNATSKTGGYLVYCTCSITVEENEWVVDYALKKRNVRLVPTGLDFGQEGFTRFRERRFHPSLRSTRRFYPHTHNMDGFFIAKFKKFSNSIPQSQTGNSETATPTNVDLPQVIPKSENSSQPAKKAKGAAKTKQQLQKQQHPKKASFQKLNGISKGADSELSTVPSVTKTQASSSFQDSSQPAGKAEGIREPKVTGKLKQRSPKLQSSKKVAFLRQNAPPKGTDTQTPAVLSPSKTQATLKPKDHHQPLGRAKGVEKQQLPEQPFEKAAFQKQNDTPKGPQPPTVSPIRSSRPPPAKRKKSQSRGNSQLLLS
Chain of UniProt Q13423 (Q13423 whole entry, looked up): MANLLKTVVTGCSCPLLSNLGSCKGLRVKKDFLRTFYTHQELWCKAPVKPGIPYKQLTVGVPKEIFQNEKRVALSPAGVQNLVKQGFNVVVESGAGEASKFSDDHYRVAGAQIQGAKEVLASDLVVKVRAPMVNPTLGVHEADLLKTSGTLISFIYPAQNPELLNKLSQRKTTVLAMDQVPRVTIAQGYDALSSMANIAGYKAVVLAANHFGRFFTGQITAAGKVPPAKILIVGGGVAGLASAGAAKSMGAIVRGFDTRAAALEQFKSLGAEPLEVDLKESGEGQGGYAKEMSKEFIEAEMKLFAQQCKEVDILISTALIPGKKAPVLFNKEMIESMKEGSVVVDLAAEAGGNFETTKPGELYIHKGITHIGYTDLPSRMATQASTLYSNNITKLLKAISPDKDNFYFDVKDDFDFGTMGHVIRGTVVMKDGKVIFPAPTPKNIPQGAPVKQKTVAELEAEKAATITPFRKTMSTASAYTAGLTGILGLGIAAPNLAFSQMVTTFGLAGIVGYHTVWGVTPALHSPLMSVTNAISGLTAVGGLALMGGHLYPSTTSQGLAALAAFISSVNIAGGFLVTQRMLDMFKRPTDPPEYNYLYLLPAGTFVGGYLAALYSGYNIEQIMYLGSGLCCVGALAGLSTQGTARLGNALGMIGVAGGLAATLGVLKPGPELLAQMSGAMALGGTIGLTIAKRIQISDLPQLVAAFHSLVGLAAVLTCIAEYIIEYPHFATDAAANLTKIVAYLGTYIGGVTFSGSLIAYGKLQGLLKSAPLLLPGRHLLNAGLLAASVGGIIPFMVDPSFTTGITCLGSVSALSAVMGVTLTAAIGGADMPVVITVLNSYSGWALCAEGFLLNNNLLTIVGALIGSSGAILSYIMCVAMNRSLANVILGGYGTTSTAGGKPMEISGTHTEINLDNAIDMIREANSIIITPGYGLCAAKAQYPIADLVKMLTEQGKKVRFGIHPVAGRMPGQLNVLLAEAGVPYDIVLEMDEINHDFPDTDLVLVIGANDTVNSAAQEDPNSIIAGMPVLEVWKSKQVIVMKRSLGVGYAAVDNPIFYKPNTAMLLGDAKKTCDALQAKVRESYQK
Chain of UniProt Q96IV0 (Q96IV0 whole entry, looked up): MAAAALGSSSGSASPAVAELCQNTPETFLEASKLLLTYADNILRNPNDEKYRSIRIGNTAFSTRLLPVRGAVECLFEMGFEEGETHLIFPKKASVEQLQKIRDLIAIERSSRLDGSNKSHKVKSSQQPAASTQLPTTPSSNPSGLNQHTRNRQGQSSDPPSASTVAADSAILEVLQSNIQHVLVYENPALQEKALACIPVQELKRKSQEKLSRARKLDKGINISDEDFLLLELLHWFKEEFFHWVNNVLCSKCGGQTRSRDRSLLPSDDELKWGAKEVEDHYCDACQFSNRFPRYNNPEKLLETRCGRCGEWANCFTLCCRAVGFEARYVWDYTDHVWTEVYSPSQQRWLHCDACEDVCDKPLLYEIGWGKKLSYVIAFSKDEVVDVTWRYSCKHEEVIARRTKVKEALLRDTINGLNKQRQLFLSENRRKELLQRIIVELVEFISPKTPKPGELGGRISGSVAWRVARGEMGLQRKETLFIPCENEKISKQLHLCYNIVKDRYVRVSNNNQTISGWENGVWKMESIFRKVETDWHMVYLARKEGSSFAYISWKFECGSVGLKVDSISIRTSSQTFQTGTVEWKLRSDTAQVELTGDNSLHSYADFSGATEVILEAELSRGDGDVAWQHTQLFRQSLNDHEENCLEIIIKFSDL
Chain of UniProt Q9ULX3 (Q9ULX3 whole entry, looked up): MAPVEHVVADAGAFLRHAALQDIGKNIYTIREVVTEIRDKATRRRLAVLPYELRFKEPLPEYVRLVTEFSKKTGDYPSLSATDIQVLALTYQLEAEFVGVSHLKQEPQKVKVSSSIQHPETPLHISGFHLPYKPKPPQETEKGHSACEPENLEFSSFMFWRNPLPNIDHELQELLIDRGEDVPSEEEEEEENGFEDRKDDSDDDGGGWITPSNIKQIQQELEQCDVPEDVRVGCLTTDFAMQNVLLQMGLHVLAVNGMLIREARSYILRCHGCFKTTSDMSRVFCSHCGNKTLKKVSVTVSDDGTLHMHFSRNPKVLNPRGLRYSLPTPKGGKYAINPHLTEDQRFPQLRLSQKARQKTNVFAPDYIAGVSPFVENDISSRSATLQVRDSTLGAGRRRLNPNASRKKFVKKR
Chain of UniProt Q6VY07 (Q6VY07 whole entry, looked up): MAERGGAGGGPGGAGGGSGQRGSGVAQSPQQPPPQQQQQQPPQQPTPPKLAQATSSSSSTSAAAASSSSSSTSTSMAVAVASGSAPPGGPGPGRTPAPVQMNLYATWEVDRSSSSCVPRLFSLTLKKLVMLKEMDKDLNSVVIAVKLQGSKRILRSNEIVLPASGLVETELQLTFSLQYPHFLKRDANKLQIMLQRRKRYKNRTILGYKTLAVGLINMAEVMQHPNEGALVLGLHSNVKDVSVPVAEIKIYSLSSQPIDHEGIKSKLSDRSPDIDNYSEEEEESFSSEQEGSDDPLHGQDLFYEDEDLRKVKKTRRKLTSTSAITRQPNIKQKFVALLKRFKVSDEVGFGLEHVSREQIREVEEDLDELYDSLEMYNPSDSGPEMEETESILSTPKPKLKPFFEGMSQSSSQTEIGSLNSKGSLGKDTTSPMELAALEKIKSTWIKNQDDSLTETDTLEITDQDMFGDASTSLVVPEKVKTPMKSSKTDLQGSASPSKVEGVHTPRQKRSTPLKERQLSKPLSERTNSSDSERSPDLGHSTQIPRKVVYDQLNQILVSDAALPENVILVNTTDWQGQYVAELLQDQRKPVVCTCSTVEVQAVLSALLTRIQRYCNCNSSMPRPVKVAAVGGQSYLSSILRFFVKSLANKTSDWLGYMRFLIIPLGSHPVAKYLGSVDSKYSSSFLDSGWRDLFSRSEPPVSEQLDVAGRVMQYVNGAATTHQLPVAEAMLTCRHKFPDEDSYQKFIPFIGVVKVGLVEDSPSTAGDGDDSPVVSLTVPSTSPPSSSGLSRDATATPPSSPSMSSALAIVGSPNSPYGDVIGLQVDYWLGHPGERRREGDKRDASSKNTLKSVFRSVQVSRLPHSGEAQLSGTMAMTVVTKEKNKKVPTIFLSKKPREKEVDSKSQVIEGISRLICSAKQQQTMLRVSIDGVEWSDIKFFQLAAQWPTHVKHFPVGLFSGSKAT
Chain of UniProt P55209 (P55209 whole entry, looked up): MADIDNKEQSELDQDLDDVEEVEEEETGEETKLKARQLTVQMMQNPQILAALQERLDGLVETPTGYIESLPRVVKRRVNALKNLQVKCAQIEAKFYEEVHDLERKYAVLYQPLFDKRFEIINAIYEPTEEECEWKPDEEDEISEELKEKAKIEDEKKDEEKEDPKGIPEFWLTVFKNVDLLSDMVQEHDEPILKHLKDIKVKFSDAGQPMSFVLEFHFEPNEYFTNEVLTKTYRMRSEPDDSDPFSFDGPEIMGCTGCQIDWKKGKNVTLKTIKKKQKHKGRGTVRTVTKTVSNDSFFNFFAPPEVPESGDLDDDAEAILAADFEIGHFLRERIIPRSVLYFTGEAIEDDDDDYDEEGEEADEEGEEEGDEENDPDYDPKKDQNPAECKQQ
Chain of UniProt P40261 (P40261 whole entry, looked up): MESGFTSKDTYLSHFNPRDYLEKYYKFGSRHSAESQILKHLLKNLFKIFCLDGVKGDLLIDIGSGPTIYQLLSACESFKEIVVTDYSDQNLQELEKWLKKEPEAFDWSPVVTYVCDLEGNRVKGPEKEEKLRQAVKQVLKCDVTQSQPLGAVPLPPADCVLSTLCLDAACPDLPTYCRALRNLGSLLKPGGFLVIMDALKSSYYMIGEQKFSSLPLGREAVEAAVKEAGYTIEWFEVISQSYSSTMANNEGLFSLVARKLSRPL

Target	log2 fold change
MRPL47 (UniProt Q9HD33)	-0.116 (inactive)
NIBAN1 (UniProt Q9BZQ8)	0.055 (inactive)
PACS1 (UniProt Q6VY07)	0.046 (inactive)
NFE2 (UniProt Q16621)	-0.055 (inactive)
NECTIN2 isoform 2 (UniProt Q92692)	-0.003 (inactive)
NDUFS7 (UniProt O75251)	0.006 (inactive)
ORC5 (UniProt O43913)	0.012 (inactive)
NOP2 isoform 4 (UniProt P46087)	0.147 (inactive)
NGLY1 (UniProt Q96IV0)	0.081 (inactive)
NOB1 (UniProt Q9ULX3)	-0.013 (inactive)
NCBP2AS2 (UniProt Q69YL0)	-0.017 (inactive)
MLX (UniProt Q9UH92)	-0.17 (inactive)
NNT (UniProt Q13423)	-0.042 (inactive)
MTMR14 (UniProt Q8NCE2)	-0.061 (inactive)
NDFIP1 (UniProt Q9BT67)	-0.003 (inactive)
MRPS26 (UniProt Q9BYN8)	0.078 (inactive)
NUP98 (UniProt P52948)	0.003 (inactive)
NDUFB10 (UniProt O96000)	0.003 (inactive)
NPC1L1 (UniProt Q9UHC9)	-0.007 (inactive)
NNMT (UniProt P40261)	0.042 (inactive)
NAP1L1 (UniProt P55209)	0.028 (inactive)
NCOR1 (UniProt O75376)	0.067 (inactive)
NRF1 isoform 4 (UniProt Q16656)	-0.041 (inactive)
